Bioassay records deposited in PubChem BioAssay by National Center for Advancing Translational Sciences (NCATS).
This is a sample that favours compounds with a hit; in the whole collection about 3.4% have one here.
Tau ThT inhib: tau fibrillization inhibition (ThT binding). recombinant tau K18 P301L, heparin-induced fibrillization, ThT fluorescence. Potency, µM (top dose mostly 57.4 µM), inactives show at the highest dose activity, negative = inhibition, usual class: inhibitors. 2.1% of 270,000 active. AID 1460; also: nearly all actives have a fitted effect of over 55% in size
Target sequence (P10636 561-689 P618L limits assumed): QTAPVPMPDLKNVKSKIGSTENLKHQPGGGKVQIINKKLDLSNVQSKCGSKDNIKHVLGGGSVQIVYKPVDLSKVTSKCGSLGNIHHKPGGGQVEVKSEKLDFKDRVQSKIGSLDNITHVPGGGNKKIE
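Recombinant human tau K18 fragment […] carrying P301L, 15 uM unlabeled plus 0.24 uM Alexa 594-labeled, was fibrillized with 20 uM heparin in 100 mM sodium acetate pH 7 for 6 hr at 37 C; 30 uM ThT fluorescence read after 1 hr.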
Tau fluor counter: counter-screen for tau fibril formation inhibitors | 0.93% of 280,000 active | AID 1463 | Potency, µM (doses to about 57.7 µM), for the others: at the top dose activity change, negative = decrease | tau K18 P301L Alexa594 fluorescence, heparin fibrillization; also: nearly all actives have a fitted effect of over 55% in size
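Human tau K18 P301L (15 uM unlabeled, 0.24 uM Alexa 594-labeled) in 100 mM sodium acetate pH 7 with 20 uM heparin, 6 hr at 37 C. ThT 30 uM added, 1 hr ambient; Alexa 594 FP and total fluorescence read at 555/632 nm.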
KDM4E inh: blocks human JMJD2E demethylase activity | B2RXH2 | JMJD2E catalytic domain, FDH-coupled NADH fluorescence (FDH is formaldehyde dehydrogenase) | Potency, µM (titrated, usually from 57.1 µM), for inactives: at the top dose activity change, negative = inhibition, usual class: inhibitors | 1.6% of 230,000 active; active = well fitted inhibition curve with a large enough effect, not every such curve was filed as active; inconclusive = small, poorly fitted or top-dose-only effect, or another doubt; inactive = no such curve, though single readings can be large or run the other way;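 also: 0% = wells with enzyme and -100% = buffer wells without enzyme; nearly all actives have a fitted effect of over 50% in size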
Target sequence (B2RXH2 1-337 limits assumed): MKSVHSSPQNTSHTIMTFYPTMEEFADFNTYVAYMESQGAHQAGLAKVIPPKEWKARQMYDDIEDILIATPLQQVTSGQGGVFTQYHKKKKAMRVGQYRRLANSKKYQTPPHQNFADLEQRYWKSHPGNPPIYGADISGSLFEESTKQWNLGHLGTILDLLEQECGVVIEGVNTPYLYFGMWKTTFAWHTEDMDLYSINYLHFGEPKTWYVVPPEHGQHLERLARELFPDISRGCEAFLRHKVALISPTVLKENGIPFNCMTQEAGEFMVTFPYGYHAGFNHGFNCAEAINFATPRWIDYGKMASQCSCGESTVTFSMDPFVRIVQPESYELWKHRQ
GoLoco inh red: inhibitors of human Gai1-RGS12 GoLoco interaction (red fluorophore). Potency, µM (titrated, usually from 61.6 µM), for the others: at the highest dose activity, negative = inhibition, usual class: inhibitors. Gai1:RGS12 GoLoco peptide FP, rhodamine, 10 min. 0.44% of 230,000 active. P63096. AID 880; active = well fitted inhibition curve with a large enough effect, not every such curve was filed as active; inactive = no such curve, though single readings can be large or run the other way; also: nearly all actives have a fitted effect of over 30% in size
Tau fibril FP: inhibitors of human tau fibril formation; P10636; K18 P301L tau heparin fibrillization, Alexa594 FP, 6 h; Potency, µM (series often up to 57.7 µM), for inactives: at the top dose activity, negative = inhibition, hits mostly inhibitors; 0.39% of 280,000 active; AID 1468; also: nearly all actives have a fitted effect of over 55% in size
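Quantitative HTS format: compounds meet 15 uM recombinant K18 P301L tau and Alexa 594-tau tracer in 100 mM sodium acetate pH 7; 20 uM heparin triggers fibrillization at 37 C over 6 hr; FP gives the signal.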
Numbers without * were called inactive; u = inconclusive; x = no result given; [ ] = dose if it differs, or a comment. Unless noted, calls follow the shape of the dose curve; as a rule, active = well fitted curve in the direction sought with a large enough effect; inconclusive = small, poorly fitted or top-dose-only effect, or another doubt; inactive = no such curve, though single readings can be large; an effect the other way counts as inactive or inconclusive. Unless noted, % is scaled to controls: 0 for no effect and ±100 for the full control effect; potency is read from the fitted curve at half-maximal effect.

SMILES | Tau ThT inhib | Tau fluor counter | KDM4E inh | GoLoco inh red | Tau fibril FP
CCOC(=O)c1c(C)[nH]c2cc(Br)c(O)cc12 | u | -9.9% | -0.1% | 7.4% | 4.1%
CC(C)/C=C1\CC/C(=C\c2ccc(N(C)C)cc2)C1=O | 2µM* | 15.7% | 12.3% | 268.6% | 18.7%
COc1ccc(/C=C/C(=O)Oc2ccc(C)c(C)c2)cc1OC | -19.2% | -23.3% | u | 48.5% | -6.5%
Cc1ccc2oc(C(=O)Nc3c(C(=O)Nc4ccccc4)oc4ccccc34)cc(=O)c2c1 | -11.1% | -6.6% | x | x | -5.1%
O=S(=O)(Nc1ccc(N=Nc2ccccc2)cc1)c1ccccc1 | 15.8µM* | u | 8.2% | 6.2% | u
COc1ccc(CCNC(=O)c2cc(-c3ccc(C)cc3)nc3n[nH]c(-c4ccc(F)cc4)c23)cc1OC | 11.6% | -3.3% | x | x | -13.5%
CCCSC1=N/C(=C\c2ccc([N+](=O)[O-])o2)C(=O)S1 | 12.6µM* | u | u | 152.5% | u
O=[N+]([O-])c1cc(Cl)cc(/C=N\Nc2ccccn2)c1O | 8.91µM* | 17.8µM*[quencher] | -6.1% | 0.8% | -11.8%
COc1cc(CNCCSc2nnnn2C)ccc1OCc1ccccc1C | -12.3% | -16.5% | x | x | -1.9%
C/C(=N\Nc1nnc2c3ccccc3n(C)c2n1)c1ccc(C)o1 | 14.1µM* | -9.5% | -2.4% | -2.5% | 4.7%
Cc1ccc(CCCOC(=O)CN2CCCCC2)cc1 | -7.4% | -5.2% | 14.1% | 10.6% | 2.0%
COc1ccc(NC(=O)Cn2c(SCc3cccc(Cl)c3)nc3ccncc32)c(OC)c1OC | u | 14.1µM*[quencher] | x | x | -5.7%
CSC1=N/C(=C\c2ccc(F)cc2)C(=O)S1 | u | -19.1% | -4.1% | -14.4% | -8.8%
O=C(OC1CCc2ccccc2C1=O)c1ccccc1O (stereo not drawn) | 25.1µM* | u | u | 4.7% | u
O=C(O)c1ccc(N/N=C/c2ccc(F)c(F)c2)cc1 | u | u | -1.5% | -14.6% | 6.7%
Cc1ccc2c(c1)c(=O)c1c3n2CCN(C(=O)CCl)C3CC1 (stereo not drawn) | 14.1µM* | u | u | 3.4% | u
CN(C)/C=C/c1oc2ccc(O)cc2c1[N+](=O)[O-] | 11.2µM* | -12.6% | -2.3% | 14.8% | 4.7%
Cc1cccc[n+]1C1C(c2ccccc2)C(C#N)=C(C(=C=[N-])C#N)NC1(O)C1CC1 (stereo not drawn) | 17.8µM* | u | u | 50.1% | u
COc1ccc(Nc2sc(C(=O)c3ccccc3)c(N)c2C(=O)Nc2cc(C)ccc2C)c(OC)c1 | u | u | x | x | 3.2%
COc1cccc(NC(=O)Nc2cc(-c3cn4cccnc4n3)ccc2C)c1 | -7.7% | -13.0% | x | x | u
CCC1CN(C(=O)N2CCC(C(=O)NCc3cccc(F)c3)CC2)c2cc(C)ccc2O1 (stereo not drawn) | -11.3% | -15.1% | x | x | -5.7%
O=[N+]([O-])c1ccc(O)c(Nc2ncnc3ccccc23)c1 | -16.4% | -17.1% | -11.4% | 10.1% | 15.6%
Cc1ccc(-n2c(C)cc(-c3csc(N)n3)c2C)cc1 | u | -24.2% | 1.1% | 101.2% | -2.7%
COc1ccc2c(/C=N/NS(=O)(=O)c3ccc(C)cc3)c[nH]c2c1 | u | 12.6µM*[quencher] | u | 9.0% | 13.1%
COc1cc(C2C3=C(Nc4nc(N)[nH]c(=O)c42)c2ccccc2C3=O)ccc1O (stereo not drawn) | 11.2µM* | -26.7% | -6.3% | -17.0% | 13.4%
SMILES | Tau ThT inhib | Tau fluor counter | KDM4E inh | GoLoco inh red | Tau fibril FP
COc1cccc(NC(=O)Nc2cc(-c3cn4cccnc4n3)ccc2OC)c1 | u | 20µM*[quencher] | x | x | -4.0%
CN(C)c1ccc(/C=N\NC(=S)SCN2C(=O)C3CCC(C)(C2=O)C3(C)C)cc1 (stereo not drawn) | 8.91µM* | 12.6µM*[quencher] | u | 19.9% | 7.3%
Cc1ccc2nc(/C(C#N)=C\c3cc(O)ccc3[N+](=O)[O-])[nH]c2c1 | 15.8µM* | -26.8% | -2.0% | 2.4% | 13.9%
Cc1nc2sc(C#N)c(N)c2c2c1CCCC2 | -8.6% | -9.9% | u | 4.5% | -4.9%
OCCN1CCN(C(c2cccs2)c2ccc3cccnc3c2O)CC1 (stereo not drawn) | u | -16.4% | 8.91µM* | -47.6% | u
Cc1ccccc1NS(=O)(=O)c1ccc2[nH]cc(C(=O)N(C)Cc3ccco3)c(=O)c2c1 | -4.1% | -11.3% | u | 12.1% | -3.8%
Cc1nnc(N2CCN(C(=O)Nc3cc(F)ccc3F)CC2)c2nn(-c3ccc(Cl)cc3)c(C)c12 | -3.3% | -7.1% | x | x | -2.1%
